Source: PubChem BioAssay (NCATS)
“And” between values parts separate entries of the source, which are not always exact repeats. Identical values can stand only once. Results filed as inconclusive are left out. A structure can be active in one record and inactive in another. The source made the active and inactive calls. The call rests on the fitted dose curve; in most records, active means well fitted curve in the direction sought with a large enough effect; inconclusive means small, poorly fitted or top-dose-only effect, or another doubt; inactive means no such curve, though single readings can be large; an effect the other way counts as inactive or inconclusive.

Experiments:
[1] = qHTS Screen of the MIPE 4.0 Collection Against Ewings Sarcoma (RDES) (AID 1259252); further: nearly all actives have a fitted effect of over 35% in size; further: potency means the concentration at half of the fitted maximal effect
Procedure, shortened: (§1)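 Compound titrations go onto adherent log-phase cells 4 h after seeding, incubate 48 h at 37C, then CellTiter-Glo luminescence reports viability relative to DMSO and cell-free controls.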

[2] = qHTS Screen of the MIPE 4.0 Collection Against Ewings Sarcoma (TC71) (AID 1259253); further: nearly all actives have a fitted effect of over 40% in size; further: potency means the concentration at half of the fitted maximal effect
Procedure, shortened: as §1

[3] = qHTS Screen of the MIPE 4.0 Collection Against Ewings Sarcoma (EW8) (AID 1259255); further: nearly all actives have a fitted effect of over 35% in size; further: potency means the concentration at half of the fitted maximal effect
Procedure, shortened: as §1

[4] = P-glycoprotein substrates identified in KB-8-5-11 adenocarcinoma cell line, qHTS therapeutic library screen (AID 1346987); further: nearly all actives have a fitted effect of over 65% in size; further: potency means the concentration at half of the fitted maximal effect
Procedure, shortened: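 KB-8-5-11: colchicine-selected sub-line of KB-3-1 over-expressing P-gp; assay medium lacked colchicine. 72 h drug exposure at 37 degree C, CellTiter-Glo.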

[5] = qHTS Screen of the MIPE 4.0 Collection Against Ewings Sarcoma (TC32) (AID 1259256); further: nearly all actives have a fitted effect of over 45% in size; further: potency means the concentration at half of the fitted maximal effect
Procedure, shortened: as §1

[6] = NS1 protein of Zika virus - qHTS assay to identify small molecule inhibitors in human HEK 293 cells (AID 1347053); further: nearly all actives have a fitted effect of over 55% in size; further: potency means the concentration at half of the fitted maximal effect
Procedure, shortened: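 HEK 293; 20 h pre-culture, 37 C/5% CO2; cpd 1 h pre-infection; ZIKV MR766, MOI = 0.5, 24 h, 37 C; TR-FRET NS1 readout (two anti-NS1 Abs); norm. to no-virus vs infected.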

[7] = P-glycoprotein substrates identified in KB-3-1 adenocarcinoma cell line, qHTS therapeutic library screen (AID 1346986); further: nearly all actives have a fitted effect of over 60% in size;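 further: potency means the concentration at half of the fitted maximal effect; potency is for cytotoxicity meaning loss of cell viability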
Procedure, shortened: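 KB-3-1 parental cells and P-gp-overexpressing KB-8-5-11 (colchicine omitted during assay) plated at 500 cells/well, dosed in dose-response, incubated 72 h at 37 degree C. CellTiter-Glo luminescence read; KB-8-5-11 also tested with tariquidar.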

[8] = Identifying Small Molecule Inhibitors of Pancreatic Cancer Stem Cells (Panc1, Spheroid) (AID 1259359);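 further: potency means the concentration at half of the fitted maximal effect; compound exposure lasted 48 h before reading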
Procedure, shortened: (§2)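 Viability is scored by CellTiter-Glo luminescence 48 h after dosing, expressed as percent activity against vehicle and no-cell references. Spheroid formats rely on cells cultured 14 days in stem cell media beforehand.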

[9] = Identifying Small Molecule Inhibitors of Pancreatic Cancer Stem Cells (A278, Adherent) (AID 1259361);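 further: viability read after 48 h compound exposure; nearly all actives have a fitted effect of over 35% in size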
Procedure, shortened: as §2

## CCC(=C(CC)c1ccc(O)cc1)c1ccc(O)cc1
[1]
  Potency: 23.5 µM (active)
[2]
  Potency: 26.4 µM (active)
[3]
  Potency: 26.4 µM (active)
[4]
  Potency: inactive

## CC(C)(O)CC(=O)NCCn1ccc2ncnc(Nc3ccc(Oc4cccc(C(F)(F)F)c4)c(Cl)c3)c21
[1]
  Potency: 0.935 µM (active)
[2]
  Potency: 26.4 µM (active)
[5]
  Potency: 26.4 µM (active)

## OC[C@H]1O[C@@H](O[C@H]2[C@@H](O)[C@@](O)(CO)O[C@@H]2CO)[C@H](O)[C@@H](O)[C@@H]1O
[1]
  Potency: inactive
[2]
  Potency: inactive
[3]
  Potency: inactive
[4]
  Potency: inactive
[6]
  Potency: inactive

## CC(C)c1onc(-c2c(Cl)cccc2Cl)c1COc1ccc(C=Cc2cccc(C(=O)O)c2)c(Cl)c1
[1]
  Potency: inactive
[2]
  Potency: 18.7 µM (active)
[3]
  Potency: inactive
[4]
  Potency: inactive
[6]
  Potency: inactive

## CC1C(=O)OC2C(O)C34C5CC(C(C)(C)C)C36C(OC(=O)C6O)OC4(C(=O)O5)C12O (stereo not drawn)
[1]
  Potency: 13.2 µM (active)
[2]
  Potency: 14.8 µM (active)
[5]
  Potency: inactive
[7]
  Potency: inactive
[4]
  Potency: inactive
[6]
  Potency: inactive

## CCn1c(-c2nonc2N)nc2cncc(CNC3CCNCC3)c21
[1]
  Potency: 11.8 µM (active)
[2]
  Potency: inactive
[5]
  Potency: 14.8 µM (active)
[4]
  Potency: inactive
[6]
  Potency: inactive

## NS(=O)(=O)c1ccc(Nc2nc(OCC3CCCCC3)c3[nH]cnc3n2)cc1
[1]
  Potency: 5.9 µM (active)
[2]
  Potency: 14.8 µM (active)
[5]
  Potency: 16.6 µM (active)
[4]
  Potency: inactive

## C[C@]12C=CC(=O)C=C1CC[C@@H]1[C@@H]2[C@@H](O)C[C@@]2(C)[C@@H]1CC[C@]2(O)C(=O)CO
[1]
  Potency: inactive
[2]
  Potency: inactive
[5]
  Potency: inactive
[4]
  Potency: inactive
[6]
  Potency: inactive

## Cn1c(=O)c(-c2c(Cl)cccc2Cl)cc2cnc(Nc3cccc(C(=O)O)c3)nc21
[1]
  Potency: 0.0662 µM (active)
[2]
  Potency: inactive
[5]
  Potency: inactive
[7]
  Potency: inactive
[4]
  Potency: inactive and 4.61 µM (active)
[6]
  Potency: inactive

## CCCCC(C)(C)[C@H](O)C=C[C@H]1[C@H](O)CC(=O)[C@H]1CC=CCCCC(=O)O
[1]
  Potency: inactive
[2]
  Potency: 18.7 µM (active)
[5]
  Potency: 23.5 µM (active)
[7]
  Potency: inactive
[4]
  Potency: inactive
[6]
  Potency: inactive

## C=C[C@@H]1CN2CCC1C[C@@H]2C(O)c1ccnc2ccc(OC)cc12 (stereo partly drawn)
[1]
  Potency: 3.72 µM (active)
[2]
  Potency: 4.18 µM (active)
[5]
  Potency: 1.18 µM (active)
[4]
  Potency: inactive
[6]
  Potency: inactive

## O=S(=O)(O)c1ccc2cc(N=Nc3cc(S(=O)(=O)O)c4cccnc4c3O)ccc2c1
[1]
  Potency: 18.7 µM (active)
[2]
  Potency: 14.8 µM (active)
[5]
  Potency: 16.6 µM (active)
[4]
  Potency: inactive
[6]
  Potency: inactive

## CC1(COc2ccc3c(c2)ncn3-c2ccc3cccc(N4CCC(N)CC4)c3n2)COC1
[1]
  Potency: inactive
[2]
  Potency: inactive
[5]
  Potency: inactive
[7]
  Potency: 10.3 µM (active)

## CCOc1ccccc1N=Nc1c(C)[nH]n(-c2nc(-c3ccccc3)cs2)c1=O
[1]
  Potency: 16.6 µM (active)
[2]
  Potency: 20.9 µM (active)
[5]
  Potency: 11.8 µM (active)
[4]
  Potency: inactive

## O=C(O)CCC=CCC[C@@H]1[C@H](N2CCCCC2)[C@@H](O)C[C@@H]1OCc1ccc(-c2ccccc2)cc1
[1]
  Potency: inactive
[2]
  Potency: inactive
[5]
  Potency: inactive
[7]
  Potency: inactive
[4]
  Potency: inactive
[6]
  Potency: inactive

## Cc1c(-c2cccc3c(CCCOc4cccc5ccccc45)c(C(=O)O)n(Cc4cccnc4)c23)c(COc2ccc(N3CCN([S+](=O)([O-])N(C)C)CC3)cc2)nn1C
[1]
  Potency: 16.6 µM (active)
[2]
  Potency: 20.9 µM (active)
[5]
  Potency: 18.7 µM (active)
[4]
  Potency: inactive

## CN1CCC(COc2cnc(-c3cccc(Cn4nc(-c5cccc(C#N)c5)ccc4=O)c3)nc2)CC1
[1]
  Potency: 7.43 µM (active)
[2]
  Potency: 13.2 µM (active)
[5]
  Potency: 20.9 µM (active)
[4]
  Potency: inactive and 16.4 µM (active)

## O=C1NC(=O)C(c2cnc3ccccn23)=C1c1cn2c3c(cccc13)CN(C(=O)N1CCOCC1)CC2
[1]
  Potency: 5.26 µM (active)
[2]
  Potency: 23.5 µM (active)
[5]
  Potency: 16.6 µM (active)
[7]
  Potency: 5.8 µM (active)
[6]
  Potency: 0.59 µM (active)

## COc1cc2ncnc(Nc3cc(Br)c(O)c(Br)c3)c2cc1OC
[1]
  Potency: 0.0418 µM (active)
[2]
  Potency: 0.059 µM (active)
[5]
  Potency: 0.418 µM (active)
[7]
  Potency: inactive
[4]
  Potency: inactive
[6]
  Potency: inactive

## Cc1ccc(C(=O)N(CCCN)[C@@H](c2nc3cc(Cl)ccc3c(=O)n2Cc2ccccc2)C(C)C)cc1
[1]
  Potency: 0.0017 µM (active)
[2]
  Potency: 0.0019 µM (active)
[5]
  Potency: inactive
[8]
  Potency: 0.003 µM (active)
[9]
  IC50 (viability decrease): 0.0047 µM (active)
[4]
  Potency: 0.118 µM (active)
[6]
  Potency: inactive

## NC1(C(=O)N[C@@H](CCO)c2ccc(Cl)cc2)CCN(c2ncnc3[nH]ccc23)CC1
[1]
  Potency: 3.72 µM (active)
[2]
  Potency: 16.6 µM (active)
[5]
  Potency: 16.6 µM (active)
[4]
  Potency: inactive
[6]
  Potency: inactive

## O=C1Nc2ccc(I)cc2C1=Cc1cc(Br)c(O)c(Br)c1
[1]
  Potency: 18.7 µM (active)
[2]
  Potency: 18.7 µM (active)
[5]
  Potency: 20.9 µM (active)
[4]
  Potency: inactive
[6]
  Potency: inactive

## COc1ccc(-c2oc3c(CC=C(C)C)c(O)cc(O)c3c(=O)c2O)cc1
[1]
  Potency: 14.8 µM (active)
[2]
  Potency: 18.7 µM (active)
[5]
  Potency: 23.5 µM (active)
[4]
  Potency: inactive
